SMILES strings stand for the structures. About 4,200 (1.3%) of roughly 330,000 compounds were called active. Inconclusive results (about 6%) are left out. Shown is part of a subset that was picked to be rich in actives. A call without a number means that no potency is given here. Unmarked numbers belong to inactive results. Calls follow the shape of the dose curve; as a rule, active = well fitted activation curve with a large enough effect; inconclusive = small, poorly fitted or top-dose-only effect; inactive = no such curve, though single readings can be large or run the other way.
Potency is read from the fitted curve at half-maximal effect.

The test can be described thus: qHTS screen for small molecules that induce genotoxicity in human embryonic kidney (HEK293T) cells expressing luciferase-tagged ELG1. Also: nearly all actives have a fitted effect of over 60% in size. The note with it: HEK293T ELG1-luciferase reporter, luminescence, 16 h; series mostly up to 46 µM. Summed up: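 16 hr compound incubation (37 °C, 5% CO2) of HEK293T cells carrying luciferase-tagged ELG1; luciferase then measured by ONE-Glo luminescence after 30 min at RT.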
On the technique in general: Quantitative high-throughput screening tests each substance at several concentrations.
For the compound `COc1cc(NC(=O)CN(C)S(=O)(=O)c2ccc3nc(C)sc3c2)cc(OC)c1`, the Potency result is “inactive”.
On to `C=CC(COCc1ccccc1)N(CC(=O)OC)S(=O)(=O)c1cc(Br)ccc1OC` (stereo not drawn), for which the Potency entry is “inactive”.
In the case of `O=C(Nc1ccc(NC(=O)c2ccccc2F)cc1)c1ccccc1F`, the Potency entry is “inactive”.
For `O=C(CSc1ncn[nH]1)Nc1ccc(Br)cc1Br`, the Potency entry was “inactive”.
Regarding `CCSc1nnc(NC(=O)c2ccc(C)cc2)s1`, the Potency was 1.64 µM (active).
Take `O=C(c1ccc(S(=O)(=O)NCc2ccco2)cc1)N1CCN(c2ccccc2)CC1`: the Potency result was “inactive”.
Regarding `CC(=O)Nc1ccccc1NC(=O)c1cc(C)cc(C)c1`, the Potency entry is “inactive”.
For the compound `COc1ccc(CNC(=O)COc2ccccc2C(=O)c2cnn(-c3ccccc3)c2)cc1OC`, the Potency entry is “inactive”.
Still for that read-out and setting: with `O=C(NC1CCCC1)c1cc(-c2ccccc2)on1` the figure was 9.2 µM (active); with `COc1ccc2oc(=O)c(C(=O)N3CCCC3)cc2c1`, “inactive”; with `COc1ccc(-c2sc3ccccc3c2-c2ccc(OCCN3CCOCC3)cc2)cc1`, “inactive”.
Turning to `CSc1ncccc1C(=O)Nc1ccc2c(c1)OCO2`, the Potency result is “inactive”.
Take `O=C(C(=O)N1CCc2ccccc2C1)N1CCc2ccccc2C1`: the Potency result is “inactive”.
Same read-out and setting: with `COc1ccc(-c2sc3ccc(OC)cc3c2C#Cc2ccccn2)cc1` the entry was “inactive”; with `Cc1ccc(/C=N/NC(=O)c2cc3ccccc3cc2O)o1`, “inactive”; with `Cc1ccc(S(=O)(=O)Cc2cc(-c3ccc(Cl)cc3)no2)cc1`, “inactive”.
As to `COc1ccc(-c2nc(-c3ccccc3)no2)c(OC)c1`, the Potency is 0.058 µM (active).
`COC(=O)C1=C(C)N(Cc2ccccc2)C(=NCCCOC(C)C)N[C@H]1c1ccccc1`: the Potency entry is “inactive”.
On to `Cc1nc2ccc(S(=O)(=O)N(C)CC(=O)NC(C)c3ccccc3)cc2s1` (stereo not drawn), for which the Potency result is “inactive”.
Consider `CCOc1ccc(NC(=O)c2ccc(NC(=O)COC(=O)c3ccc(NC(=O)CC#N)cc3)cc2)cc1`, for which the Potency was 5.17 µM (active).
With `COc1ccc2oc(=O)c(C(=O)NCc3ccccn3)cc2c1`, the Potency entry is “inactive”.
On the same count and under the same terms, with `Cc1ccc(-n2c(SCC(=O)N3CCC(C(=O)O)CC3)nc3ccccc3c2=O)cc1C` the figure was 14.6 µM (active); with `COc1cccc(-c2nnc(SCCOc3ccc4c(C)cc(=O)oc4c3)o2)c1`, “inactive”.
Same read-out and setting: then `CC1(C)CC[C@@]2(C(=O)O)C(C1)C1=CCC3[C@@]4(C)CC[C@H](O)C(C)(C)C4CC[C@@]3(C)[C@]1(C)C[C@H]2O` (stereo partly drawn), with “inactive”; and `Cn1c(SCC(=O)c2ccccc2)ncc(C(=O)Nc2ccc(F)cc2)c1=O`, with “inactive”.
As for `O=C(Nc1cccnc1Cl)c1cc(-c2cccc(Cl)c2)on1`, the Potency result was “inactive”.
In the case of `O=S(=O)(NCC1CN(S(=O)(=O)c2ccc3c(c2)OCCO3)C1)c1c(F)cccc1F`, the Potency entry is “inactive”.
The same measure, in the same setting: with `COC(=O)[C@@]1(C)[C@H]2C(=O)N(Cc3ccccc3)C(=O)[C@H]2[C@H]2CN=C(SCC3CC3)N21` the entry was “inactive”; with `CCCCCCOC(=O)NCC(O)c1ccccc1` (stereo not drawn), 18.4 µM (active).
For `Cc1ccc2nc(-c3ccc(SCC(=O)Nc4cc(C)on4)nc3)[nH]c2c1`, the Potency was 1.84 µM (active).
For `CC(=O)C1(C)N(O)C(C)(C)C(c2cccs2)=[N+]1[O-]` (stereo not drawn), the Potency is 0.082 µM (active).
The same measure, in the same setting: with `CC(C)COc1ccc(C(=O)NNC(=O)CCC(=O)c2cccs2)cc1` the entry was “inactive”; with `Cc1cccc(NC(=O)c2ccc(S(=O)(=O)N(C)c3ccccc3)cc2)n1`, “inactive”.
Take `CC[C@]12c3[nH]c4cc(CCC(=O)N(C)C)ccc4c3CCN1C(=O)[C@@H](CC(=O)NCC13CC4CC(CC(C4)C1)C3)C[C@@H]2C(=O)N1CCN(C(=O)C2CC2)CC1`: the Potency entry is “inactive”.
For `Cc1ccc2cc3cc(C(=O)N4CCCCCC4)oc3nc2c1`, the Potency was 0.731 µM (active).
For `COc1ccccc1Oc1ccc(N/C=C2/CCCC2=O)cc1`, the Potency result is “inactive”.
As to `CN(CC(=O)NCCc1ccc(S(N)(=O)=O)cc1)CC(=O)Nc1ccc(Cl)cc1`, the Potency entry is “inactive”.
For `O=C(Cn1cc(C(F)(F)F)ccc1=O)Nc1ccc2c(c1)OCCO2`, the Potency result is “inactive”.
Regarding `O=C1c2ccccc2C(=O)N1CCOc1ccc(F)cc1`, the Potency is 20.6 µM (active).
On the same count and under the same terms, then `COc1ccccc1CNC(=O)COC(=O)c1cccs1`, with “inactive”; and `CCCCNS(=O)(=O)CCNCc1ccccc1OC`, with “inactive”.
On the same count and under the same terms, with `O=C(CCc1ccccc1)Nc1cccc(-c2nnc(-c3ccco3)o2)c1` the entry was “inactive”.
As to `CC1CCCCC1NC(=O)COc1ccc(C#N)cc1` (stereo not drawn), the Potency entry is “inactive”.
With `C/C(=N\NC(=O)c1ccoc1C)c1ccccc1O`, the Potency is 18.3 µM (active).
With `Cc1noc(C)c1-c1ccc2ncnc(NC(C)c3ccco3)c2c1` (stereo not drawn), the Potency was 16.4 µM (active).
As for `O=C(Nc1ccccc1N1CCOCC1)c1csc2c1CCCC2`, the Potency result is “inactive”.
With `N#Cc1nc(-c2cccc3ccccc23)oc1N`, the Potency entry is “inactive”.
The same measure, in the same setting: then `O=C(CSc1ccc(-c2ccc(-n3cccn3)cc2)nn1)Nc1ccc([N+](=O)[O-])cc1`, with 18.3 µM (active); and `CC(=NCc1ccco1)c1c(C(F)(F)F)[nH]n(-c2nc3ccccc3s2)c1=O`, with 2.59 µM (active); and `Cc1cccc(NC(=O)Nc2cccc(Oc3c(F)c(F)c(F)c(F)c3F)c2)c1`, with “inactive”.
For the compound `CCCCOc1ccc(C(=O)NCC(=O)OCC(=O)c2c(N)n(C)c(=O)n(C)c2=O)cc1`, the Potency entry is “inactive”.
Regarding `Cn1c(=O)n(C)c2cc(S(=O)(=O)Nc3ccc(F)cc3)ccc21`, the Potency entry is “inactive”.
Regarding `COc1ccc(C(=O)NCc2nnc(SCCOc3ccccc3)n2C)cc1`, the Potency result was “inactive”.
Turning to `CC(=O)Nc1cccc(Nc2nc(-c3cccs3)nc3ccccc23)c1`, the Potency entry was “inactive”.
Turning to `COCCn1c(C)cc(C(=O)CN2c3cccc4cccc(c34)S2(=O)=O)c1C`, the Potency result was “inactive”.
`O=C1[C@@H](c2ccccc2)[C@@H](c2ccccc2)N1c1cccnc1`: the Potency entry is “inactive”.
Same read-out and setting: with `CN(C)C(=O)CCc1ccc2c3c([nH]c2c1)[C@]1(C)[C@@H](C(=O)N2CCOCC2)C[C@H](CC(=O)NCCc2ccccn2)C(=O)N1CC3` the entry was “inactive”; with `Cc1cc(=O)oc2cc(NC(=O)C(C)Oc3ccccc3)ccc12` (stereo not drawn), “inactive”; with `Cc1oc(-c2ccccc2F)nc1CS(=O)CC(=O)NCCN1CCCCC1C` (stereo not drawn), “inactive”.
For `O=C(NOCc1ccccc1)c1cccc([N+](=O)[O-])c1`, the Potency entry was “inactive”.
Regarding `O=C(CNC(=O)c1ccc(F)cc1)c1ccccc1`, the Potency is 8.2 µM (active).
On the same count and under the same terms, with `CN(Cc1cccnc1)C(=O)c1cc(COc2ccc3ncccc3c2)on1` the entry was “inactive”.
For `O=C(Nc1ccccc1)c1ccc2c(c1)OCO2`, the Potency is 9.2 µM (active).
Regarding `C[C@H](CO)N1C[C@H](C)[C@@H](CN(C)C(=O)NC2CCCCC2)Oc2ccc(NC(=O)c3ccncc3)cc2C1=O`, the Potency entry was “inactive”.
As for `Cc1ccc(N2C(=O)N3[C@@H]4c5ccccc5OC[C@@H]4[C@@H](c4ccccc4)[C@@]3(C)C2=O)cc1`, the Potency entry is “inactive”.
Same read-out and setting: then `CC(OC(=O)c1ccc(Cl)cc1O)C(=O)NCCC1=CCCCC1` (stereo not drawn), with “inactive”; and `C=CC[C@@H](CC(=O)NCCO)C(=O)N[C@H](C)COC(=O)[C@@H](CC=C)CC(=O)OC(C)(C)C`, with “inactive”.
On to `O=C(NCC#CCSc1nnc(-c2cccc3ccccc23)o1)c1cccs1`, for which the Potency entry is “inactive”.
For `Cc1ccc(C(=O)c2c(NC(=O)c3ccccc3)sc(C)c2C)cc1`, the Potency result is “inactive”.
`Cc1cc(C(=O)OCC(=O)N2C(C)CCCC2C)c2ccccc2n1` (stereo not drawn): the Potency result is “inactive”.
Consider `O=C1c2ccccc2[C@@H]2C[C@@H](O)[C@H](Nc3ccccc3Cl)CCN12`, for which the Potency result was “inactive”.
The same measure, in the same setting: then `COC(=O)[C@]1(Cc2ccccc2)N[C@H](CN(C)S(=O)(=O)c2ccc(OC(F)(F)F)cc2)[C@@H]2C(=O)N(Cc3ccccc3)C(=O)[C@@H]21`, with “inactive”; and `COc1ccc(N=Cc2c(O)[nH]c3ccccc23)cc1OC`, with 14.6 µM (active).
As for `COc1ccc(CNC(=O)COC(=O)c2sccc2C)cc1OC`, the Potency result was “inactive”.
`COc1ccc(CCNC(=O)COC(=O)c2cnc(Cl)c(Cl)c2)cc1`: the Potency entry is “inactive”.
In the case of `Cc1ccc(C)c(NC(=O)c2ccc(OC(=O)c3ccco3)cc2)c1`, the Potency entry was “inactive”.
For `O=C(OCC(=O)N1CCN(c2ccccc2)CC1)c1ccc([N+](=O)[O-])s1`, the Potency entry is “inactive”.
Regarding `CCn1c(SCc2ccccc2)nc2c(c1=O)SCC2`, the Potency entry is “inactive”.
Same read-out and setting: then `COc1ccccc1NC(=O)COC(=O)CNC(=O)C1CCCCC1`, with “inactive”; and `O=C(NCCC1=CCCCC1)C1CCN(Cc2cnn(-c3ccccc3)c2-n2cccc2)CC1`, with “inactive”; and `CS(=O)(=O)c1ccc2nc(NC(=O)c3ccc(Cl)nc3)sc2c1`, with “inactive”.
`O=C(CNC(=O)c1n[nH]c2ccccc12)Nc1cc(Cl)ccc1Cl`: the Potency entry was “inactive”.
For the compound `CCCc1cc(=O)oc2c(C)c(OCC(=O)NCc3ccccn3)ccc12`, the activity change, positive = activation is 0.193% [at 9.26 µM].
Turning to `O=C(Nc1ccon1)c1sc2ccccc2c1Cl`, the Potency was 13 µM (active).
As to `CSc1ccccc1NC(=O)c1cc(Cl)sc1Cl`, the Potency entry was “inactive”.
In the case of `O=C(Nc1ccc2c(c1)OCO2)c1ccc(N2C(=O)c3ccccc3C2=O)cc1`, the Potency result was “inactive”.
Turning to `COc1cc(SC)ccc1C(=O)Nc1nc(C)cs1`, the Potency is 0.058 µM (active).
As to `O=C(COC(=O)c1ccc(Br)o1)NC12CC3CC(CC(C3)C1)C2`, the Potency result was “inactive”.
On to `Cn1c(SCC(=O)N2CCCC2)nnc1-c1cccs1`, for which the Potency entry was “inactive”.
Take `CN(c1ccc(C(=O)N2CCc3ccccc3C2)cc1)S(C)(=O)=O`: the Potency result is “inactive”.
Regarding `O=C(NNc1ncnc2c1cnn2-c1ccccc1)c1ccco1`, the Potency entry is “inactive”.
Consider `CC(C)(C)OC(=O)NNc1c2ccccc2nc2ccccc12`, for which the Potency entry was “inactive”.
Same read-out and setting: with `CCOC(=O)c1cc2cc(C)ccc2[nH]1` the figure was 20.6 µM (active); with `COc1ccc(Nc2nc(-c3ccccc3)cs2)cc1`, 0.58 µM (active); with `Cc1cc(NC(=O)c2ccco2)c(=O)n(Cc2c(F)cccc2Cl)c1`, “inactive”.
On to `COc1ccc(-c2noc(CN(C)S(=O)(=O)c3ccc(C)cc3)n2)cc1`, for which the Potency result is “inactive”.
Turning to `C#CCOCCOCCOCCNc1nc(N2CCN(C(=O)C([C@@H](C)O)n3cc([C@@H](N)CCCCN)nn3)CC2)nc(N2CCN(C(=O)[C@H](CCCCN)n3cc(CN)nn3)CC2)n1` (stereo partly drawn), the Potency entry is “inactive”.
In the case of `COc1cccc(C(=O)Nc2nnc(S(=O)(=O)N(C)c3ccccc3)s2)c1`, the Potency result was “inactive”.
